The list is not random: actives were taken first. Their share in the collection is about 2.7%.
12-LOX inh = blocks human arachidonate 12S-lipoxygenase | P18054 | purified 12hLO, xylenol orange hydroperoxide absorbance | Potency, µM (highest dose often 108 µM), actives largely listed as inhibitors | 580,000 tested, 1.1% active | AID 1671190
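Purified human 12hLO at 150 nM in 25 mM Hepes, 0.01% Triton X-100, pH 7.0, preincubated 15 min at room temperature with compound. Reaction started with 40 uM arachidonic acid, 30 min at room temperature. Hydroperoxide measured by Fe-xylenol orange, 573/405 nm absorbance ratio.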
A549 viability = counter-screen for Nrf2 inhibitors: cytotoxicity in A549 cells; Potency, µM (highest dose often 46 µM), most hits filed as inhibitors; 390,000 tested, 0.16% active; A549 ARE-Fluc cells, CellTiter-Fluor viability, 18-24 h
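Cytotoxicity counterscreen: CellTiter-Fluor fluorescence was measured in A549 ARE_Fluc cells after 18-24 h of compound exposure in a concentration series. The subsequent BugLite luminescent read reports ARE-luciferase activity.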
Nrf2 activator = activates Nrf2 signaling; 410,000 tested, 0.31% active; AREc32 ARE-luciferase reporter (MCF7-derived line), luminescence, 24 h; Potency, µM (series often up to 46.1 µM), hits mostly activators; also: nearly all actives have a fitted effect of over 65% in size
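Nrf2 activation is followed as ARE-luciferase induction in the AREc32 line after one day of compound treatment; luminescence is read with Steady-Glo.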
LDHA inh = LDHA (human) enzyme inhibition | P00338 | purified LDHA, NADH/diaphorase-resazurin fluorescence; hits give low values | activity change, % (values are at about 110 or 230 µM) | 480,000 tested, 0.15% active | AID 1347041; in the data active = activity change below about -30%; inconclusive = mostly about -25% to -30%
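Human LDH5 (2 nM) was incubated with 0.06 mM NADH and 0.2 mM pyruvate for 5 min at room temperature in Tris pH 7.4. Remaining NADH was coupled through diaphorase/resazurin, and resorufin fluorescence was read at 0 and 20 min.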
mIDH1 inhibitor = blocks human mutant IDH1 R132H enzyme; O75874; IDH1-R132H enzyme, NADPH consumption, diaphorase/resazurin fluorescence; Potency, µM (titrated, usually from 76.6 µM), most hits filed as inhibitors; 390,000 tested, 0.093% active; also: nearly all actives have a fitted effect of over 65% in size
Target sequence (O75874 whole entry R132H, stated change not applied): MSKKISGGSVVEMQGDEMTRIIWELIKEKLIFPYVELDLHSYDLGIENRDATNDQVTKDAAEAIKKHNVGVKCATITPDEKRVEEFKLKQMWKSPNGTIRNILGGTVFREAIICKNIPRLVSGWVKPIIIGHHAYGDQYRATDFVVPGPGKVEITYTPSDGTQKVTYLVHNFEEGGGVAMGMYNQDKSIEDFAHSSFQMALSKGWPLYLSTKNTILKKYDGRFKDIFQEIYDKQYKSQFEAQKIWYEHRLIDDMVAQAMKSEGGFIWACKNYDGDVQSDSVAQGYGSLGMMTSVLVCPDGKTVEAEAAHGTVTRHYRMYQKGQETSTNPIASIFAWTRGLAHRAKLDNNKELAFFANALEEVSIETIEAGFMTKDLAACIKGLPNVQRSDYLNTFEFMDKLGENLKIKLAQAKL
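IDH1-R132H (0.5 ug/mL dispensed) in pH 7.5 Tris buffer was preincubated 30 min with compound, then given a substrate mix of 0.016 mM NADPH and 2 mM alpha-KG for 80 min at room temperature; remaining NADPH was read by diaphorase/resazurin fluorescence.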
Nrf2 inh = Nrf2 pathway inhibition; Potency, µM (top dose mostly 46 µM), usual class: inhibitors; AID 504444; A549 ARE-Fluc reporter, luciferase luminescence, 18-24 h; 360,000 tested, 2.1% active; also: nearly all actives have a fitted effect of over 60% in size
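Reporter: ARE-Fluc in A549. Exposure: 18-24 h, 37 °C, 5% CO2, 5% FBS OPTI-MEM. Readouts: fluorescent cytotoxicity (CellTiter-Fluor), then luminescent Nrf2 signal after BugLite.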
Hits are given with their value; i = inactive; ? = inconclusive; nt = no result given; [ ] = remark or other dose. Unless noted, calls follow the shape of the dose curve; as a rule, active = well fitted curve in the direction sought with a large enough effect; inconclusive = small, poorly fitted or top-dose-only effect, or another doubt; inactive = no such curve, though single readings can be large; an effect the other way counts as inactive or inconclusive.

SMILES	12-LOX inh	A549 viability	Nrf2 activator	LDHA inh	mIDH1 inhibitor	Nrf2 inh
O=C(Nc1ccn(Cc2ccccc2F)n1)c1ccc(COc2cccc(Br)c2)cc1	i	i	i	i	i	?
C/C(=N\Nc1ccc([N+](=O)[O-])cc1)c1ccc(N)cc1	?	i	i	i	i	i
O=S(=O)(c1ccc(F)cc1)N1CCC(n2c(C(F)(F)F)nc3cccnc32)CC1	i	i	i	i	i	20.6µM
CC(C)c1ccc(NC(=O)C2CCCN(c3cnc4ccccc4n3)C2)cc1 (stereo not given)	?	nt	nt	i	nt	nt
O=C(COc1ccc(-c2ccccc2)cc1Cl)Nc1ncn[nH]1	i	nt	nt	i	nt	nt
O=C(O)c1nn(CC(=O)N2CCCC2)c(=O)c2ccccc12	i	nt	nt	i	nt	nt
Cc1sc2ncnc(NCC3COc4ccccc4O3)c2c1C (stereo not given)	i	i	i	i	i	?
Oc1ccc(CNc2ccccc2C(F)(F)F)c2cccnc12	nt	i	nt	i	nt	?
Cc1ccc(O)c(NC(=O)CSc2n[nH]c(C)c2[N+](=O)[O-])c1	i	i	11µM	i	i	i
COc1ccc([N+](=O)[O-])cc1NS(=O)(=O)c1ccc(C)cc1	i	i	i	i	i	i
COc1ccc(NC(C)=O)cc1NC(=O)c1nn(C)c(=O)c2ccccc12	i	nt	nt	i	nt	nt
Cc1cc(NS(=O)(=O)c2ccc(Nc3nc(-c4ccc(O)cc4)cs3)cc2)no1	?	i	i	i	i	i
CCNc1ncc2nc(CCc3ccccc3)c(=O)n(C[C@H]3CCCO3)c2n1	7.1µM	nt	nt	nt	nt	nt
Cc1cc(Br)ccc1NC(=O)CN(C)C(=O)C1CCN(c2ncnc3sc(C)c(C)c23)CC1	i	21µM	i	i	i	?
CCc1ccc(OCC(=O)Nc2ccc(SCc3cc(=O)n4c(ncn4C(C)C)n3)cc2)cc1	i	nt	nt	i	nt	nt
O=C(Nc1cccc(-c2nc(-c3ccccc3)no2)c1)C1CC(=O)N(c2cccc(C(F)(F)F)c2)C1 (stereo not given)	i	nt	nt	i	nt	nt
Cc1nc(N2CCN(c3ccccn3)CC2)c2c(C)c(C(=O)Nc3ccccc3F)sc2n1	i	i	i	i	i	16µM
O=C(CCC(=O)OCc1ccccc1Cl)Nc1ccc2c(c1)oc1ccccc12	i	nt	nt	i	nt	nt
N/C(=N\OC(=O)c1cccc2ccccc12)c1cccnc1	i	i	2µM	i	i	?
CN1OC[C@@H]2CN(Cc3cc(Cl)cc(Cl)c3)[C@H](c3cccc(-c4ccc(C#N)cc4)c3)C[C@@H]21	i	nt	i	-31	i	nt
O=C(CCc1ncc(-c2ccc(Cl)cc2)o1)NCC1CCCO1 (stereo not given)	i	nt	nt	i	nt	nt
Clc1ccc(-c2ccc(CNc3ncn[nH]3)o2)cc1	i	nt	nt	i	nt	nt
CCCCOc1cccc(C(=O)NC(=S)Nc2ccc(Cl)c(C(=O)O)c2)c1	5.6µM	i	i	i	i	i
CC1CCCC2(C1)NC(=S)N(c1ccccc1)N2 (stereo not given)	?	i	i	i	i	i
CCCCn1c(N)c(N(CCOC)C(=O)c2cc(-c3ccc(OC)c(OC)c3)nc3ccccc23)c(=O)[nH]c1=O	16µM	i	i	i	i	i
SMILES	12-LOX inh	A549 viability	Nrf2 activator	LDHA inh	mIDH1 inhibitor	Nrf2 inh
NS(=O)(=O)c1cccc(NC(=O)c2cc3ccccc3o2)c1	?	i	i	i	i	i
CCOc1cc(C(=O)Nc2ccc3oc(=O)ccc3c2)cc(OCC)c1OCC	i	nt	nt	i	nt	nt
CC[n+]1c(/C=C(\C)SC)sc2ccccc21	?	i	i	i	i	21µM
O=S(=O)(O)c1cc(Cl)cc(N=Nc2ccc(O)cc2O)c1O	45µM	?	i	i	i	i
CCN(CC(=O)Nc1ccc2c(c1)OCCO2)CC(=O)Nc1ccccc1C(F)(F)F	i	i	i	-46	i	i
Cc1cc(NS(=O)(=O)c2ccc(Nc3nc(-c4ccc(C)c(C)c4)cs3)cc2)no1	4.5µM	i	i	i	?	?
FC(F)(F)c1cccc(N/N=C/c2ccc(Br)cc2)c1	0.794µM	nt	nt	i	nt	nt
O=C(COc1ccccc1/C=C1\SC(=S)NC1=O)Nc1ccc(F)cc1	i	?	?	i	i	23µM
CCc1nc(N)c(C#N)c(-c2ccco2)c1C	i	i	2.5µM	i	i	i
Cc1ccccc1CN(c1ccc(C(=O)N2CCc3ccccc3C2)cc1)S(C)(=O)=O	i	i	i	i	i	15µM
COc1cc(/C=C(/C#N)c2ccc(Cl)cc2)cc(Cl)c1OCc1ccccc1C#N	i	nt	nt	i	nt	nt
COc1ccc(-c2cc(=O)oc3c(O)c(O)ccc23)cc1	1.12µM	i	i	i	i	i
O=C(N/N=C/C(Br)=C/c1ccccc1)c1n[nH]c2c1CCC2	nt	i	22µM	i	i	i
c1ccc2c(N3CCCCC3)nc(N3CCCC3)nc2c1	i	i	i	i	i	i
Cc1ccc2oc(C(=O)Nc3ccc(S(=O)(=O)Nc4nc(C)cc(C)n4)cc3)cc(=O)c2c1	i	i	i	i	i	?
O=C(/C=C(\O)c1ccccc1)C(=O)NNC(=O)c1ccccc1	i	i	i	i	i	?
CCSc1nnc(NC(=O)C(C(F)(F)F)C(F)(F)F)s1	?	i	?	i	i	i
CC(C)COc1ccc(CNC(=S)Nc2ccccc2)cc1Cl	32µM	i	i	i	i	i
COc1ccc(NC(=O)c2ccc(-c3ccccc3)cc2)cc1NS(=O)(=O)c1ccc(F)cc1	i	i	i	i	i	15µM
Cc1ccnc(S(=O)(=O)Cc2ccc([N+](=O)[O-])cc2)n1	i	i	13µM	i	i	?
CC1=C[C@@H](CNC2CCOCC2)[C@H](C(C)C)C[C@H]1Cc1nc2ccc(Cl)cc2[nH]1	i	nt	nt	nt	nt	nt
CC(=O)N1CCN(c2ccc(S(=O)(=O)N3CCOCC3)cc2[N+](=O)[O-])CC1	i	i	i	i	i	i
CC(=O)Nc1ncc(N=Nc2cccc(C(F)(F)F)c2)s1	i	12µM	?	i	i	i
C=C1C(=O)OC2CC1C(O)CC(C)=CCCC(C)=CC(O)CC2C (stereo not given)	i	14.6µM	?	i	i	9.2µM
COc1cccc(C(=O)NCC2OCCc3ccccc32)c1 (stereo not given)	i	i	i	i	i	i
O=C(NC(=S)NCc1ccc(F)cc1)c1ccccc1	16µM	?	i	i	i	i
NNc1nc2ccc(Cl)cc2s1	7.1µM	i	i	i	i	?
O=C(c1ccc(F)c(Cl)c1)N1CCC2(CC1)N=C(c1ccccc1)NO2	i	nt	nt	nt	nt	nt

Screening results: PubChem, National Center for Advancing Translational Sciences (NCATS)
